Eight compounds from PubChem BioAssay (NCI) can be followed below.

About 83,000 compounds went through this panel and 20% of them were active in at least one assay; those are over-represented in the sample as a whole.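 Results are percent growth after 48 hours of single-concentration exposure. 100 means growth as in untreated cells, lower positive values show inhibition; negative values down to -100 show cell death.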 Values without a mark were called inactive. Active and inactive are the calls of the source. How the source made its calls: active means growth percent below 10; inactive means the rest.

Test systems include SR leukemia; RPMI-8226 leukemia; OVCAR-8 ovarian; OVCAR-5 ovarian; OVCAR-4 ovarian; SK-OV-3 ovarian; IGROV1 ovarian; OVCAR-3 ovarian; HS 578T breast; NCI/ADR-RES ovarian; T-47D breast; BT-549 breast; MDA-MB-435 melanoma; SW-620 colon; HCT-116 colon; HCC-2998 colon; KM12 colon; MDA-MB-468 breast; MCF7 breast.
What all share (experiment): NCI-60 one-dose screen, 48 h (100 = growth as untreated, 0 = no growth, -100 = all killed)
What all share (settings): 10 µM unless noted

As to `O=C(Cn1c(/C=C/c2ccccc2)nc2ccccc2c1=O)Nc1ccc(Cl)cc1`, the growth is 87.6% with SR leukemia; 86.8% with RPMI-8226 leukemia; 58.3% with OVCAR-8 ovarian; 68.7% in the test with OVCAR-5 ovarian; -22.4% (active) in the test on OVCAR-4 ovarian; 40.2% in the test on SK-OV-3 ovarian. The growth in the test with IGROV1 ovarian is 67.7%; with OVCAR-3 ovarian, 29.2%; in the test on HS 578T breast it was 37.8%; in the test with NCI/ADR-RES ovarian, 66.6%; with T-47D breast, -11.5% (active); in the test on BT-549 breast, 89%. The growth was 85.2% with MDA-MB-435 melanoma; 72.1% with SW-620 colon; 30.4% with HCT-116 colon; 99.2% with HCC-2998 colon; 84.3% in the test on KM12 colon; 57.3% with MDA-MB-468 breast.

`Cn1cc(-c2cc(N)n3nc(-c4c[nH]c5ccccc45)cc3n2)c2cc(Br)cnc21`: the growth in the test on SR leukemia is -29.5% (active); in the test with RPMI-8226 leukemia it was -14.8% (active); in the test with OVCAR-8 ovarian, -22.6% (active); in the test on OVCAR-5 ovarian, -77.6% (active); in the test on OVCAR-4 ovarian, 5.89% (active); in the test with SK-OV-3 ovarian it was -34.6% (active). For the same compound, the growth in the test with IGROV1 ovarian is -41.9% (active); in the test with OVCAR-3 ovarian it was -66% (active); with HS 578T breast, -17.5% (active); with NCI/ADR-RES ovarian, -44.6% (active); in the test with T-47D breast it was -56% (active); in the test on BT-549 breast, -87.8% (active). Further, the growth in the test on MDA-MB-435 melanoma was -79.3% (active); in the test with SW-620 colon, -69.1% (active); in the test with HCT-116 colon it was -90.7% (active); in the test with HCC-2998 colon it was -94.3% (active); with KM12 colon, -60.9% (active); with MDA-MB-468 breast it was -88.5% (active).

For the compound `COc1c(F)ccc(C(=O)Nc2ccc3nc(NC(=O)C4CCCN(S(=O)(=O)c5ccc(Br)c(F)c5)C4)sc3c2)c1F` (configuration not stated), the growth was 47.2% with SR leukemia; 52% in the test on RPMI-8226 leukemia; 98.1% with OVCAR-8 ovarian; 102% in the test with OVCAR-5 ovarian; 75.4% in the test with OVCAR-4 ovarian; 102% with SK-OV-3 ovarian. For the same compound, the growth with IGROV1 ovarian is 82.2%; with OVCAR-3 ovarian, 96.8%; in the test on HS 578T breast it was 72.8%; in the test on NCI/ADR-RES ovarian, 83.4%; in the test on T-47D breast, 67.5%; in the test on BT-549 breast, 77%. In addition, the growth in the test with MDA-MB-435 melanoma is 92.3%; in the test on SW-620 colon, 96.5%; in the test on HCT-116 colon, 62.7%; in the test with HCC-2998 colon, 109%; in the test on KM12 colon it was 79.2%; in the test with MDA-MB-468 breast it was 92%.

Consider `CCCSc1nc(NCCc2c[nH]c3ccccc23)c(C#N)c(-c2ccc(F)cc2)n1`, for which the growth in the test with SR leukemia was 6.1% (active); in the test with RPMI-8226 leukemia, 38.4%; in the test on OVCAR-8 ovarian, 65.2%; in the test with OVCAR-5 ovarian, 82.6%; in the test with OVCAR-4 ovarian it was 70.7%; in the test with SK-OV-3 ovarian, 72.3%. In addition, the growth is 85.8% in the test with IGROV1 ovarian; 84.9% in the test with OVCAR-3 ovarian; 34.9% in the test with HS 578T breast; 49.5% in the test on NCI/ADR-RES ovarian; 64.5% in the test with BT-549 breast; 72.9% in the test on MDA-MB-435 melanoma. In addition, the growth is 55.7% in the test with SW-620 colon; 35.3% with MCF7 breast; 22.6% with HCT-116 colon; 44.4% in the test on HCC-2998 colon; 31.3% in the test with KM12 colon; 44.4% in the test with MDA-MB-468 breast.

For `Cn1cc(-c2cc(N)n3nc(-c4c[nH]c5ccccc45)cc3n2)c2cccnc21`, the growth is -32.9% (active) with SR leukemia; -28.5% (active) in the test on RPMI-8226 leukemia; 27.5% in the test on OVCAR-8 ovarian; 30.2% in the test with OVCAR-5 ovarian; 28.4% in the test on OVCAR-4 ovarian; 89.9% in the test on SK-OV-3 ovarian. In addition, the growth with IGROV1 ovarian is 28.1%; in the test with OVCAR-3 ovarian it was 12.6%; in the test with HS 578T breast, 82.7%; with NCI/ADR-RES ovarian, 27.7%; in the test with T-47D breast, 22.2%; in the test on BT-549 breast, 71.8%. For the same compound, the growth with MDA-MB-435 melanoma was 5.57% (active); with SW-620 colon, -53.7% (active); with HCT-116 colon it was -77.1% (active); in the test on HCC-2998 colon it was -31.6% (active); with KM12 colon, 1.87% (active); with MDA-MB-468 breast, -54.3% (active).

Take `CCCCCCn1c(O)c(N=Nc2nc(-c3cc4ccccc4oc3=O)cs2)c2ccccc21`: the growth was 12% in the test with SR leukemia; 60.9% with RPMI-8226 leukemia; 34.1% in the test with OVCAR-8 ovarian; -53.2% (active) in the test with OVCAR-5 ovarian; -48.2% (active) with OVCAR-4 ovarian; 96.9% in the test on SK-OV-3 ovarian. For the same compound, the growth is -62.4% (active) in the test with IGROV1 ovarian; -94.9% (active) with OVCAR-3 ovarian; 60.5% in the test with HS 578T breast; 50.2% with NCI/ADR-RES ovarian; -20.5% (active) with BT-549 breast; 26.3% in the test with MDA-MB-435 melanoma. In addition, the growth is 56.2% with SW-620 colon; -18% (active) with MCF7 breast; -51.7% (active) with HCT-116 colon; 37.8% in the test with HCC-2998 colon; 13.6% in the test with KM12 colon.

For the compound `CC12CC[C@@H]3[C@]4(C)COC(c5cn[nH]c5-c5ccc(Br)cc5)O[C@@H]4CC[C@@]3(C)[C@@H]1CC(C1=CCOC1=O)O2` (some centres not stated), the growth was 40.6% with SR leukemia; 24.9% in the test with RPMI-8226 leukemia; 62.6% in the test with OVCAR-8 ovarian; 81.5% in the test on OVCAR-5 ovarian; 36.1% with OVCAR-4 ovarian; 73.5% in the test with SK-OV-3 ovarian. The growth in the test on IGROV1 ovarian was 50.3%; with OVCAR-3 ovarian, 56%; with HS 578T breast it was 55.6%; in the test with NCI/ADR-RES ovarian, 51.9%; in the test with T-47D breast, 16.3%; with BT-549 breast it was 21.7%. The growth in the test with MDA-MB-435 melanoma was 51.8%; in the test with SW-620 colon it was 62.1%; in the test on HCT-116 colon, 23.4%; in the test with HCC-2998 colon, 55.8%; in the test with KM12 colon, 39%; in the test on MDA-MB-468 breast it was 9.94% (active).

As to `C=C1CC[C@@H]2[C@]3(C)COC(c4cn[nH]c4-c4cccc(Br)c4)O[C@@H]3CC[C@@]2(C)[C@@H]1C/C=C1/C(=O)OCC1O` (some centres not stated), the growth is 12.7% with SR leukemia; -6.49% (active) with RPMI-8226 leukemia; -42.5% (active) with OVCAR-8 ovarian; -76.2% (active) in the test on OVCAR-5 ovarian; 10.8% in the test on OVCAR-4 ovarian; -33% (active) in the test on SK-OV-3 ovarian. Also, the growth was -60.2% (active) in the test with IGROV1 ovarian; -97.6% (active) in the test with OVCAR-3 ovarian; 5.38% (active) with HS 578T breast; -50.1% (active) with NCI/ADR-RES ovarian; -6.99% (active) in the test on T-47D breast; -94.2% (active) in the test with BT-549 breast. Moreover, the growth in the test on MDA-MB-435 melanoma was -50.2% (active); in the test with SW-620 colon, -81.1% (active); in the test with HCC-2998 colon it was -100% (active); with KM12 colon it was -67.1% (active); in the test with MDA-MB-468 breast it was -95.4% (active).
